In the supplement of paper PMC8728848:
This is one part of a sample in which the strongest signals are shown more often than they occur.

What was measured:
Experiment in all cases: glycan array binding signal (z-score within array); higher = stronger binding
Conditions in all cases: glycan notation: IUPAC condensed, linker removed
[1] = biological target: Fuc(a1-2)Gal(b1-4)GlcNAc
Summary of the method: (§1)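 Columns mapping to the same glycan were averaged after glycan names were converted to IUPAC-condensed notation. The data come from 3228 arrays in the Consortium for Functional Glycomics database, limited to those with an available protein sequence. Binding is reported as a within-array Z-score averaged across arrays of one protein sequence and across linkers.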

[2] = biological target: Fuc(a1-2)Gal(b1-4)GlcNAc(b1-3)Gal(b1-4)GlcNAc(b1-3)Gal(b1-4)GlcNAc
Summary of the method: as §1

[3] = biological target: Fuc(a1-2)Gal6S(b1-4)Glc
Summary of the method: as §1

[4] = biological target: Fuc(a1-2)GlcNAc
Summary of the method: as §1

[5] = biological target: Fuc(a1-2)[GalNAc(a1-3)]Gal(b1-4)GlcNAc(b1-2)Man(a1-3)[Fuc(a1-2)[GalNAc(a1-3)]Gal(b1-4)GlcNAc(b1-2)Man(a1-6)]Man(b1-4)GlcNAc(b1-4)GlcNAc
Summary of the method: as §1

[6] = biological target: Fuc(a1-2)[GalNAc(a1-3)]Gal(b1-4)GlcNAc(b1-3)Gal(b1-4)GlcNAc
Summary of the method: as §1

[7] = biological target: Fuc(a1-3)[Gal(b1-4)]GlcNAc
Summary of the method: as §1

[8] = biological target: Fuc(a1-3)[Gal(b1-4)]GlcNAc(b1-2)Man(a1-3)[Fuc(a1-3)[Gal(b1-4)]GlcNAc(b1-2)Man(a1-6)]Man(b1-4)GlcNAc(b1-4)[Fuc(a1-6)]GlcNAc
Summary of the method: as §1

[9] = biological target: Fuc(a1-3)[GalNAc(b1-4)]GlcNAc
Summary of the method: as §1

[10] = biological target: Gal(a1-3)Gal(b1-3)GlcNAc
Summary of the method: as §1

[11] = biological target: Gal(b1-3)GlcNAc
Summary of the method: as §1

[12] = biological target: Gal(b1-3)GlcNAc(b1-3)Gal(b1-4)GlcNAc(b1-6)[Gal(b1-3)GlcNAc(b1-3)]Gal(b1-4)Glc
Summary of the method: as §1

[13] = biological target: Gal(b1-3)GlcNAc(b1-6)Gal(b1-4)GlcNAc
Summary of the method: as §1

[14] = biological target: Gal(b1-3)[Fuc(a1-4)]GlcNAc(b1-3)Gal(b1-4)[Fuc(a1-3)]GlcNAc
Summary of the method: as §1

[15] = biological target: Gal(b1-4)GlcNAc(b1-2)Man(a1-3)[Man(a1-6)]Man(b1-4)GlcNAc(b1-4)GlcNAc
Summary of the method: as §1

[16] = biological target: Gal(b1-4)GlcNAc(b1-2)Man(a1-6)Man(b1-4)GlcNAc(b1-4)GlcNAc
Summary of the method: as §1

[17] = biological target: Gal(b1-4)GlcNAc(b1-2)[Gal(b1-4)GlcNAc(b1-4)]Man(a1-3)[Gal(b1-4)GlcNAc(b1-2)Man(a1-6)]Man(b1-4)GlcNAc(b1-4)GlcNAc
Summary of the method: as §1

[18] = biological target: Gal(b1-4)GlcNAc(b1-2)[Gal(b1-4)GlcNAc(b1-4)]Man(a1-3)[GlcNAc(b1-4)][Gal(b1-4)GlcNAc(b1-2)[Gal(b1-4)GlcNAc(b1-6)]Man(a1-6)]Man(b1-4)GlcNAc(b1-4)GlcNAc
Summary of the method: as §1

[19] = biological target: Gal3S(b1-3)GlcNAc
Summary of the method: as §1

[20] = biological target: GlcNAc(a1-4)Gal(b1-4)GalNAc
Summary of the method: as §1

[21] = biological target: GlcNAc(b1-3)[GlcNAc(b1-6)]GlcNAc(b1-4)GlcNAc
Summary of the method: as §1

[22] = biological target: Man(a1-2)Man(a1-2)Man(a1-6)[Man(a1-3)]Man
Summary of the method: as §1

[23] = biological target: Man(a1-2)Man(a1-3)[Man(a1-2)Man(a1-6)]Man
Summary of the method: as §1

[24] = biological target: Man(a1-2)Man(a1-3)[Man(a1-2)Man(a1-6)]Man(a1-6)[Man(a1-2)Man(a1-2)Man(a1-3)]Man
Summary of the method: as §1

[25] = biological target: Man(a1-2)Man(a1-6)[Man(a1-3)]Man(a1-6)[Man(a1-2)Man(a1-2)Man(a1-3)]Man
Summary of the method: as §1

[26] = biological target: Man(a1-2)Man(a1-6)[Man(a1-3)]Man(a1-6)[Man(a1-2)Man(a1-2)Man(a1-3)]Man(b1-4)GlcNAc(b1-4)GlcNAc
Summary of the method: as §1

[27] = biological target: Man(a1-3)[Man(a1-6)]Man
Summary of the method: as §1

[28] = biological target: Man(a1-3)[Man(a1-6)]Man(a1-6)[Man(a1-2)Man(a1-3)]Man(b1-4)GlcNAc(b1-4)GlcNAc
Summary of the method: as §1

[29] = biological target: Man(a1-3)[Man(a1-6)]Man(a1-6)[Man(a1-3)]Man(b1-4)GlcNAc(b1-4)GlcNAc
Summary of the method: as §1

[30] = biological target: Man(a1-3)[Man(a1-6)]Man(b1-4)GlcNAc(b1-4)GlcNAc
Summary of the method: as §1

[31] = biological target: Neu5Ac(a2-3)Gal(b1-3)GlcNAc(b1-3)Gal(b1-4)GlcNAc
Summary of the method: as §1

[32] = biological target: Neu5Ac(a2-3)Gal(b1-3)[Neu5Ac(a2-6)]GalNAc
Summary of the method: as §1

[33] = biological target: Neu5Ac(a2-3)Gal(b1-4)GlcNAc(b1-3)Gal
Summary of the method: as §1

[34] = biological target: Neu5Ac(a2-3)[GalNAc(b1-4)]Gal(b1-4)Glc
Summary of the method: as §1

[35] = biological target: Neu5Ac(a2-8)Neu5Ac(a2-8)Neu5Ac(a2-3)Gal(b1-4)Glc
Summary of the method: as §1

[36] = biological target: Neu5Gc(a2-6)GalNAc
Summary of the method: as §1

B1: BC2L-A (Burkholderia cenocepacia), Q1BKJ8_BURCA (protein)
chain: ADSQTSSNRAGEFSIPPNTDFRAIFFANAAEQQHIKLFIGDSQEPAAYHKLTTRDGPREATLNSGNGKIRFEVSVNGKPSATDARLAPINGKKSDGSPFTVNFGIVVSEDGHDSDYNDGIVVLQWPIG
[1]
  glycan array binding signal (z-score): 0.167
[2]
  glycan array binding signal (z-score): 0.018
[3]
  glycan array binding signal (z-score): -0.176
[4]
  glycan array binding signal (z-score): -0.178
[5]
  glycan array binding signal (z-score): -0.165
[6]
  glycan array binding signal (z-score): -0.296
[7]
  glycan array binding signal (z-score): -0.285
[8]
  glycan array binding signal (z-score): -0.217
[9]
  glycan array binding signal (z-score): -0.263
[10]
  glycan array binding signal (z-score): -0.284
[11]
  glycan array binding signal (z-score): -0.29
[12]
  glycan array binding signal (z-score): -0.22
[13]
  glycan array binding signal (z-score): -0.219
[14]
  glycan array binding signal (z-score): -0.086
[15]
  glycan array binding signal (z-score): 2.13
[16]
  glycan array binding signal (z-score): -0.182
[17]
  glycan array binding signal (z-score): -0.144
[18]
  glycan array binding signal (z-score): -0.22
[19]
  glycan array binding signal (z-score): 0.002
[20]
  glycan array binding signal (z-score): -0.296
[21]
  glycan array binding signal (z-score): -0.249
[22]
  glycan array binding signal (z-score): 4.07
[23]
  glycan array binding signal (z-score): 2.25
[24]
  glycan array binding signal (z-score): 4.82
[25]
  glycan array binding signal (z-score): 4.09
[26]
  glycan array binding signal (z-score): 5.06
[27]
  glycan array binding signal (z-score): 5.28
[28]
  glycan array binding signal (z-score): 5.49
[29]
  glycan array binding signal (z-score): 4.38
[30]
  glycan array binding signal (z-score): 4.23
[31]
  glycan array binding signal (z-score): -0.218
[32]
  glycan array binding signal (z-score): -0.083
[33]
  glycan array binding signal (z-score): -0.214
[34]
  glycan array binding signal (z-score): -0.295
[35]
  glycan array binding signal (z-score): -0.253
[36]
  glycan array binding signal (z-score): -0.29
